According to PubChem BioAssay AID1159580 (chemical genetic matrix, 2015):
“And” between values parts separate entries of the source, which are not always exact repeats. Equal entries are not always repeated. The whole screen tested about 5,500 compounds, of which about 2,000 (36%) were called active. About 18% were inconclusive and are not listed. Rule as the data show it: active = normalized growth mostly below about 0.91 (no sharp cut-off); inconclusive = no clear call, values can overlap the other calls; inactive = mostly above about 0.92. The list shows a part of the results.

Assay: chemical genetic growth profiling, strain panel (AID 1159580);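 also: tested at 20 µM; growth read once vehicle control cultures reached saturation at 30 °C; 1 = growth at the plate median or of vehicle wells; lower values mean less growth of the strain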
Settings: S. cerevisiae deletion strains, growth OD

**Q.** With `CCOC(=O)CCCCCCCCCCCCC1C=CCC1` (centres undefined) as the compound, how does the normalized growth (locus YAL013W, strain DEP1, stronger effect = lower value) read?
**A.** 0.054 (active)

**Q.** What about the normalized growth (locus YAL021C, strain ccr4, stronger effect = lower value) of the same compound?
**A.** 1.01 (inactive)

**Q.** What about the normalized growth (locus YAL026C, strain drs2, stronger effect = lower value) of the same compound?
**A.** 1 (inactive)

**Q.** What about the normalized growth (locus YAL030W, strain snc1, stronger effect = lower value) of the same compound?
**A.** 0.982 (inactive)

**Q.** What about the normalized growth (locus YBL061C, strain skt5, stronger effect = lower value) of the same compound?
**A.** 0.977 (inactive)

**Q.** And the normalized growth (locus YBR009C, strain hhf1, stronger effect = lower value)?
**A.** 0.922 (inactive)

**Q.** What about the normalized growth (locus YBR021W, strain FUR4, stronger effect = lower value) of the same compound?
**A.** 0.0914 (active)

**Q.** And the normalized growth (locus YBR023C, strain chs3, stronger effect = lower value)?
**A.** 0.979 (inactive)

**Q.** What about the normalized growth (locus YBR171W, strain sec66, stronger effect = lower value) of the same compound?
**A.** 0.973 (inactive)

**Q.** What about the normalized growth (locus YBR229C, strain ROT2, stronger effect = lower value) of the same compound?
**A.** 0.0494 (active)

**Q.** What about the normalized growth (locus YBR231C, strain swc5, stronger effect = lower value) of the same compound?
**A.** 0.978 (inactive)

**Q.** What about the normalized growth (locus YBR279W, strain paf1, stronger effect = lower value) of the same compound?
**A.** 0.981 (inactive)

**Q.** And the normalized growth (locus YCL011C, strain gbp2, stronger effect = lower value)?
**A.** 0.967 (inactive)

**Q.** What about the normalized growth (locus YCL016C, strain dcc1, stronger effect = lower value) of the same compound?
**A.** 0.981 (inactive)

**Q.** And the normalized growth (locus YCL029C, strain bik1, stronger effect = lower value)?
**A.** 0.067 (active)

**Q.** And the normalized growth (locus YCL061C, strain MRC1, stronger effect = lower value)?
**A.** 0.983 (inactive)

**Q.** What about the normalized growth (locus YCL069W, strain vba3, stronger effect = lower value) of the same compound?
**A.** 0.981 (inactive)

**Q.** What about the normalized growth (locus YCR088W, strain abp1, stronger effect = lower value) of the same compound?
**A.** 0.983 (inactive)

**Q.** What about the normalized growth (locus YDL005C, strain med2, stronger effect = lower value) of the same compound?
**A.** 0.974 (inactive)

**Q.** And the normalized growth (locus YDL035C, strain GPR1, stronger effect = lower value)?
**A.** 0.0527 (active)

**Q.** And the normalized growth (locus YDL040C, strain nat1, stronger effect = lower value)?
**A.** 0.974 (inactive)

**Q.** And the normalized growth (locus YDL074C, strain BRE1, stronger effect = lower value)?
**A.** 0.0833 (active)

**Q.** What about the normalized growth (locus YDL101C, strain DUN1, stronger effect = lower value) of the same compound?
**A.** 0.0581 (active)

**Q.** What about the normalized growth (locus YDL134C, strain PPH21, stronger effect = lower value) of the same compound?
**A.** 0.0502 (active)

**Q.** What about the normalized growth (locus YDL185W, strain tfp1, stronger effect = lower value) of the same compound?
**A.** 0.499 (active)

**Q.** And the normalized growth (locus YDL192W, strain arf1, stronger effect = lower value)?
**A.** 0.0606 (active)

**Q.** What about the normalized growth (locus YDR001C, strain nth1, stronger effect = lower value) of the same compound?
**A.** 0.994 (inactive)

**Q.** What about the normalized growth (locus YDR069C, strain doa4, stronger effect = lower value) of the same compound?
**A.** 0.958 (inactive)

**Q.** What about the normalized growth (locus YDR101C, strain arx1, stronger effect = lower value) of the same compound?
**A.** 0.0619 (active)

**Q.** And the normalized growth (locus YDR137W, strain rgp1, stronger effect = lower value)?
**A.** 0.979 (inactive)

**Q.** And the normalized growth (locus YDR159W, strain sac3, stronger effect = lower value)?
**A.** 0.978 (inactive)

**Q.** What about the normalized growth (locus YDR162C, strain NBP2, stronger effect = lower value) of the same compound?
**A.** 0.0522 (active)

**Q.** And the normalized growth (locus YDR195W, strain ref2)?
**A.** 1.06 (inactive)

**Q.** And the normalized growth (locus YDR297W, strain sur2, stronger effect = lower value)?
**A.** 0.984 (inactive)

**Q.** And the normalized growth (locus YDR318W, strain mcm21, stronger effect = lower value)?
**A.** 0.0614 (active)

**Q.** What about the normalized growth (locus YDR334W, strain swr1, stronger effect = lower value) of the same compound?
**A.** 0.976 (inactive)

**Q.** And the normalized growth (locus YDR335W, strain msn5, stronger effect = lower value)?
**A.** 1 (inactive)

**Q.** What about the normalized growth (locus YDR388W, stronger effect = lower value) of the same compound?
**A.** 0.0583 (active)

**Q.** And the normalized growth (locus YDR392W, strain spt3, stronger effect = lower value)?
**A.** 0.497 (active)

**Q.** What about the normalized growth (locus YDR502C, strain sam2, stronger effect = lower value) of the same compound?
**A.** 0.0641 (active)

**Q.** What about the normalized growth (locus YEL003W, strain gim4, stronger effect = lower value) of the same compound?
**A.** 0.969 (inactive)

**Q.** And the normalized growth (locus YEL037C, strain rad23, stronger effect = lower value)?
**A.** 0.989 (inactive)

**Q.** What about the normalized growth (locus YEL061C, strain CIN8 (second series), stronger effect = lower value) of the same compound?
**A.** 0.978 (inactive)

**Q.** What about the normalized growth (locus YEL061C, strain CIN8, stronger effect = lower value) of the same compound?
**A.** 0.054 (active)

**Q.** And the normalized growth (locus YER015W, strain faa2, stronger effect = lower value)?
**A.** 0.982 (inactive)

**Q.** What about the normalized growth (locus YER016W, strain bim1, stronger effect = lower value) of the same compound?
**A.** 0.978 (inactive)

**Q.** What about the normalized growth (locus YER110C, stronger effect = lower value) of the same compound?
**A.** 0.0827 (active)

**Q.** What about the normalized growth (locus YER111C, strain swi4, stronger effect = lower value) of the same compound?
**A.** 0.958 (inactive)

**Q.** What about the normalized growth (locus YER155C, strain BEM2 (second series), stronger effect = lower value) of the same compound?
**A.** 0.594 (active)

**Q.** What about the normalized growth (locus YER155C, strain BEM2, stronger effect = lower value) of the same compound?
**A.** 0.0734 (active)

**Q.** What about the normalized growth (locus YER167W, strain BCK2, stronger effect = lower value) of the same compound?
**A.** 0.0529 (active)

**Q.** And the normalized growth (locus YFR010W, strain ubp6, stronger effect = lower value)?
**A.** 0.969 (inactive)

**Q.** What about the normalized growth (locus YGL078C, strain dbp3, stronger effect = lower value) of the same compound?
**A.** 0.688 (active)

**Q.** And the normalized growth (locus YGL086W, strain mad1, stronger effect = lower value)?
**A.** 0.0537 (active)

**Q.** What about the normalized growth (locus YGL167C, strain pmr1, stronger effect = lower value) of the same compound?
**A.** 0.972 (inactive)

**Q.** And the normalized growth (locus YGL173C, strain kem1, stronger effect = lower value)?
**A.** 0.96 (inactive)

**Q.** And the normalized growth (locus YGL227W, strain vid30, stronger effect = lower value)?
**A.** 0.962 (inactive)

**Q.** What about the normalized growth (locus YGL240W, strain doc1, stronger effect = lower value) of the same compound?
**A.** 0.972 (inactive)

**Q.** What about the normalized growth (locus YGL248W, strain PDE1, stronger effect = lower value) of the same compound?
**A.** 0.0488 (active)

**Q.** What about the normalized growth (locus YGL253W, strain hxk2, stronger effect = lower value) of the same compound?
**A.** 0.998 (inactive)

**Q.** And the normalized growth (locus YGR078C, strain PAC10, stronger effect = lower value)?
**A.** 0.053 (active)

**Q.** What about the normalized growth (locus YGR135W, strain pre9, stronger effect = lower value) of the same compound?
**A.** 0.06 (active)

**Q.** And the normalized growth (locus YGR252W, strain gcn5, stronger effect = lower value)?
**A.** 0.11 (active)

**Q.** And the normalized growth (locus YHR013C, strain ard1, stronger effect = lower value)?
**A.** 0.815 (active)

**Q.** What about the normalized growth (locus YHR027C, strain rpn1, stronger effect = lower value) of the same compound?
**A.** 0.984 (inactive)

**Q.** And the normalized growth (locus YHR030C, strain SLT2, stronger effect = lower value)?
**A.** 0.0494 (active) and 0.992 (inactive)

**Q.** What about the normalized growth (locus YHR079C, strain IRE1 (second series), stronger effect = lower value) of the same compound?
**A.** 0.0604 (active)

**Q.** What about the normalized growth (locus YHR079C, strain IRE1, stronger effect = lower value) of the same compound?
**A.** 0.983 (inactive)

**Q.** What about the normalized growth (locus YHR094C, strain hxt1, stronger effect = lower value) of the same compound?
**A.** 0.0651 (active)

**Q.** And the normalized growth (locus YHR129C, strain ARP1, stronger effect = lower value)?
**A.** 0.0559 (active)

**Q.** What about the normalized growth (locus YHR142W, strain chs7, stronger effect = lower value) of the same compound?
**A.** 0.975 (inactive)

**Q.** And the normalized growth (locus YHR200W, strain rpn10, stronger effect = lower value)?
**A.** 0.0588 (active)

**Q.** What about the normalized growth (locus YIL066C, strain RNR3, stronger effect = lower value) of the same compound?
**A.** 0.0493 (active)

**Q.** And the normalized growth (locus YIL073C, strain SPO22, stronger effect = lower value)?
**A.** 0.148 (active)

**Q.** And the normalized growth (locus YIL125W, strain kgd1, stronger effect = lower value)?
**A.** 0.773 (active)

**Q.** What about the normalized growth (locus YIR030C, strain dcg1, stronger effect = lower value) of the same compound?
**A.** 0.0637 (active)

**Q.** And the normalized growth (locus YJL092W, strain hpr5, stronger effect = lower value)?
**A.** 0.994 (inactive)

**Q.** What about the normalized growth (locus YJL095W, strain BCK1 (second series), stronger effect = lower value) of the same compound?
**A.** 0.969 (inactive)

**Q.** What about the normalized growth (locus YJL095W, strain BCK1, stronger effect = lower value) of the same compound?
**A.** 0.0599 (active) and 0.989 (inactive)

**Q.** What about the normalized growth (locus YJL115W, strain asf1, stronger effect = lower value) of the same compound?
**A.** 0.99 (inactive)

**Q.** What about the normalized growth (locus YJL129C, strain trk1, stronger effect = lower value) of the same compound?
**A.** 0.91 (inactive)

**Q.** What about the normalized growth (locus YJL134W, strain LCB3, stronger effect = lower value) of the same compound?
**A.** 0.0504 (active)

**Q.** And the normalized growth (locus YJL154C, strain vps35, stronger effect = lower value)?
**A.** 0.997 (inactive)

**Q.** What about the normalized growth (locus YJL164C, strain tpk1, stronger effect = lower value) of the same compound?
**A.** 0.952 (inactive)

**Q.** What about the normalized growth (locus YJL166W, strain qcr8, stronger effect = lower value) of the same compound?
**A.** 0.942 (inactive)

**Q.** And the normalized growth (locus YJL168C, strain set2, stronger effect = lower value)?
**A.** 0.0586 (active)

**Q.** And the normalized growth (locus YJL187C, strain SWE1 (second series), stronger effect = lower value)?
**A.** 0.0498 (active)

**Q.** What about the normalized growth (locus YJL187C, strain SWE1, stronger effect = lower value) of the same compound?
**A.** 0.98 (inactive)

**Q.** What about the normalized growth (locus YJR043C, strain POL32, stronger effect = lower value) of the same compound?
**A.** 0.0731 (active)
